# In the library only some 3.5% were active in any assay of this set; here they are far more common.
# TEAD-YAP block: TEAD-YAP interaction inhibition; AID 1259422; inhibition, % at 9.12 µM; 1.4% of 640,000 active; HEK-TIYL cells, TEAD-Gal4/YAP UAS-luciferase luminescence; in the data active = inhibition above about 32%;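 note: 0% = median of test compound wells and 100% = reference inhibitor wells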
# GPR151 activ: human GPR151 activation | activation, % at 11.2 µM | Q8TDV0 | AID 1508602 | PathHunter beta-arrestin GPR151 cells, luminescence | 1% of 650,000 active; in the data active = activation above about 4.9%;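 note: 0% = median of compound wells and 100% = cells with positive control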
# MITF primary: blocks human microphthalmia-associated transcription factor. AlphaScreen MITF homodimerization, bead proximity signal. inhibition, % at 2.6 µM. 0.91% of 650,000 active. AID 1259374; in the data active = inhibition above about 50%;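 note: 0% = vehicle wells with protein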
# FBW7 activator: human FBW7 E3 ligase activation, primary screen | normalized activity (activation), % at 26.1 µM | Q969H0 | AlphaScreen FBW7–phospho-cyclin E peptide binding, activator screen | 0.13% of 650,000 active; in the data active = normalized activity above about 1.9%;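 note: purified mutant Fbw7 with reduced substrate affinity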
# GPR151 confirm: confirmation of human GPR151 activators | AID 1508609 | shares compounds with GPR151 activ | GPR151 PathHunter beta-arrestin cells, luminescence, 90 min; % of EA-reagent control over plate median | 6,700 tested, under 10 active | activation, % at 11.2 µM;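 active = mean percent activation across replicates above the confirmation screen cutoff of 4.91%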
# GPR119 ag: activates human GPR119 in a GPR151 counter-screen; shares compounds with GPR151 activ; GPR119 PathHunter beta-arrestin cells, luminescence, 90 min; 0 = compound-well median, 100 = enzyme-acceptor control; activation, % at 11.2 µM; 0.3% of 6,700 active; AID 1508611;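 active = mean percent activation in the counterscreen above 29.09%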;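 note: counterscreen on off-target GPR119 to flag nonselective hits from the GPR151 activator screen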
# Target sequence (Q8TDV5 whole entry, looked up): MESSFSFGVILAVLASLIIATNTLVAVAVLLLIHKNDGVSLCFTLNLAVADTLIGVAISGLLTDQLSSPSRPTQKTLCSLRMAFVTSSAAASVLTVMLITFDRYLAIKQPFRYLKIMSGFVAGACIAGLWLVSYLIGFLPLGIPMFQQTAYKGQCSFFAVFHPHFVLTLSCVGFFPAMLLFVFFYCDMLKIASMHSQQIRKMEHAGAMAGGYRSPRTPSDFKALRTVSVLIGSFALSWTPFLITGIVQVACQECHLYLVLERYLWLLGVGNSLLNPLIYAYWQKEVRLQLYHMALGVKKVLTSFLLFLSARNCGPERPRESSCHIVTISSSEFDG
# The depositor's hits bear a star; . = not tested or not shown.
SMILES,TEAD-YAP block,GPR151 activ,MITF primary,FBW7 activator,GPR151 confirm,GPR119 ag
CC(C)C(Nc1ccc(Br)cn1)n1cncn1 (stereo not drawn),-2,0,1,0,.,.
CCOc1ccc(/C=N/NC(=O)c2ccccn2)cc1OC,-43,6.8*,14,0,0,-3
Cc1ccc(-n2ncc3c(=O)n(CC(=O)N4CCCCC4)cnc32)cc1C,-1,-1,0,0,.,.
COc1cccc(OC)c1NC(=O)CC(Cc1ccc(Cl)cc1)C(=O)O (stereo not drawn),-6,5.0*,10,0,0,-5
COc1ccccc1NC(=O)CSc1nnc(CCNC(=O)c2ccc(C)cc2)n1C,-1,6.1*,12,0,1,4
CC1(C(=O)O)NC(c2ccc(O)cc2O)C2C(=O)N(Cc3ccccc3)C(=O)C21 (stereo not drawn),-9,-1,23,0,.,.
O=C(Nc1ccc2c(c1)CN(C(=O)Cn1c(=O)oc3ccccc31)CC2)C1CCCO1 (stereo not drawn),-2,6.8*,13,0,-1,-7
CC(=O)N(C)c1ccc(NC(=O)COc2cc(C)cc(C)c2)cc1,-2,4.9*,-4,0,-1,-10
O=C1CSC(c2ccc(Cl)cc2)N1Cc1cn2ccccc2n1 (stereo not drawn),5,5.0*,-8,0,0,-2
FC(F)(F)c1ccc(NCCN2CCOCC2)nc1,2,8.2*,-13,0,0,2
O=C(CN1C(=O)c2cccc3cccc1c23)NCCc1ccccc1,-3,-1,-2,0,.,.
CCOc1ccc(-n2c(CNC(=O)Cc3ccccc3)nnc2SCC(=O)N2N=C(c3cccs3)CC2c2ccc(C)cc2)cc1 (stereo not drawn),4,1,-7,0,.,.
COc1ccccc1CNS(=O)(=O)c1ccc(F)c(C(=O)Nc2ccc(F)cc2)c1,2,5.4*,18,0,0,-8
COc1cc(=O)n2c(c1C(=O)N1CCCC1)CCN(Cc1cc(C)c(C)cc1C)CC2,6,5.2*,7,0,1,10
CCN(CC)CCOc1ccc2c(c1)C(=O)c1cc(OCCN(CC)CC)ccc1-2,50*,15*,8,0,-1,-3
CC(=O)C1=C(C)NC(SCC=C(C)C)=C(C#N)C1C1C=CC(Cl)C=C1 (stereo not drawn),-3,5.4*,-7,0,1,-13
CS(=O)(=O)N1CCN(Cc2ccco2)CC1,-1,-1,31,0,.,.
COc1ccc(CN2CCC(C(=O)N3CCc4ccccc4C3)CC2)cc1,2,0,30,0,.,.
Nc1cc(Sc2ccc(F)cc2)cc([N+](=O)[O-])c1,-6,5.1*,-1,0,0,-4
Cc1nc2cnc(-c3ccc(O)cc3)cn2c1NC(=O)CC1CCOCC1,24,12*,16,0,0,7
CC(=O)c1ccc(N2CCN(C(=O)CCCCCn3c(=S)[nH]c4cc5c(cc4c3=O)OCO5)CC2)cc1,-6,-1,9,0,.,.
O=C1N(c2ccccc2)C[C@@H]2C[C@@H](c3ccccc3F)N3CCC[C@@]123,-11,0,-8,0,.,.
CCOc1ccc(CCNS(=O)(=O)c2ccc3c(c2)OCCN3C(C)=O)cc1OCC,4,5.2*,10,1,0,-7
Cc1ccc(N2C(=O)C3CCCCC3C2=O)cc1F (stereo not drawn),12,8.1*,14,0,0,2
CCCCSC1=C(C#N)C(c2ccccc2OC)C(C#N)C(=O)N1 (stereo not drawn),6,1,-3,0,.,.
SMILES,TEAD-YAP block,GPR151 activ,MITF primary,FBW7 activator,GPR151 confirm,GPR119 ag
Cc1noc(C)c1-c1nc2ncnc(NC3CC3)c2[nH]1,-14,5.5*,4,0,0,-4
O=C(NCCCCc1ccccc1)c1cc([N+](=O)[O-])cc([N+](=O)[O-])c1,8,11*,17,0,1,11
Nc1cccc(-c2cnn3c(NCC4CC4)ccnc23)c1,-11,-1,-10,0,.,.
COc1ccc(OC)c(C2NC(=O)NC(C)=C2C(=O)OC(C)C)c1 (stereo not drawn),-2,5.1*,22,0,0,12
O=C(c1ccc2cc[nH]c2c1)N1CCN(C(=O)C(c2ccccc2)c2ccccc2)CC1,10,5.6*,8,0,-1,-12
CC(=O)c1ccc(S(=O)(=O)NCCc2cn3ccc(C)cc3n2)cc1,-4,5.0*,5,0,1,10
COc1ccc(CCN2C(=O)c3ccc(Oc4ccc([N+](=O)[O-])cc4)cc3C2=O)cc1OC,9,0,-20,0,.,.
O=C1NC(=S)NC(=O)C1=Cc1ccc(N2Cc3ccccc3C2)cc1,9,-1,21,0,.,.
CC(=O)Oc1cccc(/C=C2N=C(/C=C/c3cccc(Cl)c3Cl)OC\2=O)c1,1,-1,-7,0,.,.
Cc1ccc(NC(=O)c2cccc(F)c2)c([N+](=O)[O-])c1,-28,8.7*,-3,0,-1,-15
O=S(=O)(NCCSc1nnnn1-c1ccccc1)c1ccccc1,-3,8.7*,-1,0,0,13
O=S(=O)(c1ccc(NC(=S)N/N=C/c2ccc(O)c(O)c2)cc1)N1CCOCC1,10,0,-15,0,.,.
O=C(CSc1nnc(-c2cccnc2)o1)c1ccccc1,-21,5.9*,5,0,0,4
COc1ccc(NC(=O)C2CCC(Cn3c(=S)[nH]c4ccccc4c3=O)CC2)cc1 (stereo not drawn),-11,7.0*,-6,0,0,-11
Cc1c(Cl)cccc1NC(=O)c1cc([N+](=O)[O-])ccc1N1CCN(C)CC1,11,6.2*,0,0,1,19
CC(=O)N1CCN(Cc2ccc3c(c2)OCO3)CC1,1,-1,9,0,.,.
CCCOc1ccccc1C1C(C(=O)OCCc2ccccc2)=C(C)NC2=C1C(=O)CC(C)(C)C2 (stereo not drawn),-11,1,4,0,.,.
CC(=O)c1cccc(NC(=O)c2cnn3ccccc23)c1,5,-3,6,0,.,.
CCOc1ccc(C(=O)NC(=S)Nc2ccccc2C(=O)OC)cc1,-4,6.8*,6,0,1,-9
CCOC(=O)c1cnc2c(ccc3ccccc32)c1NCc1ccco1,-6,5.8*,-1,1,1,6
Cn1nccc1Nc1cccc(C(=O)NCCOc2ccccc2)n1,-33,11*,5,0,-1,-1
CCCC(c1nnnn1Cc1ccco1)N1CCN(C(=O)c2ccco2)CC1 (stereo not drawn),-3,-1,-5,0,.,.
COc1cc(OCCOCc2ccccc2)ncn1,4,1,-4,0,.,.
